PubChem BioAssay
Where “and” joins values, the source holds several entries; their conditions need not be identical. Equal values may be shown once. Inconclusive results are not listed. Calls of active or inactive are those of the source.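 Rule for the calls, unless noted: active = normalized viability below 100% at a tested concentration; inactive = the rest.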

How the values were obtained:
[1] = growth inhibition of DIPG glioma cells, dose response, cell-based, SU-DIPG-XVII, MIPE5.0, CellTiter-Glo, qHTS (AID 1347060; cut-off not given, nearly all actives have AC50 up to about 26 µM;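 for AC50: cells exposed to compound for 48 hours before viability readout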); conditions: SU-DIPG-XVII viability, CellTiter-Glo ATP luminescence
[2] = growth inhibition of DIPG glioma cells, dose response, cell-based, SU-DIPG-XIII, MIPE4.0, CellTiter-Glo, qHTS (AID 1347061; cut-off not given, nearly all actives have AC50 up to about 37 µM;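 note: cells exposed to compound for 48 hours before readout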); conditions: SU-DIPG-XIII viability, CellTiter-Glo ATP luminescence
[3] = growth inhibition of DIPG glioma cells, dose response, cell-based, JHH-DIPG-1, MIPE4.0, CellTiter-Glo, qHTS (AID 1347062; cut-off not given, nearly all actives have AC50 up to about 27 µM;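 for AC50: cells exposed to compound for two days before readout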); conditions: JHH-DIPG-1 viability, CellTiter-Glo ATP luminescence
[4] = growth inhibition of DIPG glioma cells, dose response, cell-based, SU-DIPG-IV, MIPE4.0, CellTiter-Glo, qHTS (AID 1347063; cut-off not given, nearly all actives have AC50 up to about 30 µM;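 note: compound exposure lasted 48 hours before the viability readout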); conditions: SU-DIPG-IV viability, CellTiter-Glo ATP luminescence
[5] = growth inhibition of DIPG glioma cells, dose response, cell-based, SU-DIPG-XIII, MIPE5.0, CellTiter-Glo, qHTS (AID 1347064; cut-off not given, nearly all actives have AC50 up to about 23 µM;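 for AC50: cells exposed to compound for 48 hours before the viability read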); conditions: SU-DIPG-XIII viability, CellTiter-Glo ATP luminescence
[6] = SU-DIPG-VI glioma cell viability, MIPE4.0 library, CellTiter-Glo luminescence, qHTS (AID 1347066; cut-off not given, nearly all actives have AC50 up to about 30 µM;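 note: cells exposed to compound for 48 hours before readout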); conditions: CellTiter-Glo ATP luminescence
[7] = JHH-DIPG-1 glioma cell viability, MIPE5.0 library, CellTiter-Glo luminescence, qHTS (AID 1347067; cut-off not given, nearly all actives have AC50 up to about 26 µM;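 note: cells exposed to compound for 48 hours before readout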); conditions: JHH-DIPG-1 glioma viability, CellTiter-Glo ATP luminescence
[8] = SU-DIPG-XXV glioma cell viability, MIPE5.0 library, qHTS (AID 1347068; cut-off not given, nearly all actives have IC50 up to about 30 µM)
[9] = viability loss in pontine glioma line – cell-based, SU-DIPG-XXV, MIPE5.0, CellTiter-Glo, qHTS, dose response (AID 1347065; cut-off not given, nearly all actives have AC50 up to about 26 µM;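 note: cells exposed to compound for 48 hours before ATP readout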); conditions: CellTiter-Glo ATP luminescence
[10] = sensitizers of A549 cells to miR-34 induction, primary screen, imaging, A549 dox-inducible miR-34, nuclei and caspase counts (AID 1347080;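 active = compounds whose cell count with miR-34 switched on is under 0.7 times the count with it off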); conditions: A549 miR-34 inducible, Hoechst nuclei count, 48 h
[11] = survival rescue of mitochondrial mutant cells in low glucose, primary screen, MELAS cybrids, Rieske KO mouse fibroblasts, CellTiter-Glo (AID 1508586;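 active = mean z-score across replicates of 1.96 or higher in either the MELAS or the Rieske mutant cell line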;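 note: z relative to plate mean and SD of compound and empty wells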)
[12] = modifiers of HSF1 nuclear foci, imaging, Selleck Cancer Library (AID 1347162; in the data active = plate-normalised HSF1 focus index below about 0.46); conditions: human cells, at 10 µM; SSMD: measured here: HSF1 foci SSMD mean; cell count: measured here: cell number; plate-normalised HSF1 focus index: stronger effect = lower value
[13] = ovarian cancer cell viability with rucaparib, profiling panel, oncology-focused library, rucaparib conditional (AID 1508598); conditions: patient-derived ovarian cancer cells, CellTiter-Glo viability, 144 h, stronger effect = lower value
[14] = stronger effect = lower value, cell number ratio, induced over uninduced
[15] = measured here: relative caspase fold change +Dox/-Dox
[16] = measured here: total cells with miR-34 induction, stronger effect = lower value
[17] = measured here: total cells without miR-34 induction

C[Se]CCC(N)C(=O)O (configuration not stated)
inactive: outcome [1] | outcome [2] | outcome [3] | outcome [4] | outcome [5] | outcome [6] | outcome [7] | outcome [8]

c1cncc(CN2CCC(n3ncc4c(N5CCOCC5)nc(-c5ccc6[nH]ccc6c5)nc43)CC2)c1
active: AC50 [1] 7.42 µM | AC50 [2] 8.33 µM | AC50 [3] 14.8 µM | AC50 [4] 2.09 µM | AC50 [5] 16.6 µM | AC50 [9] 5.25 µM | AC50 [7] 20.9 µM | z-score ([11]; MELAS cybrid survival, CellTiter-Glo 48 h, stronger effect = higher value) 4.98
inactive: outcome [8] | fold change [10, 14] 0.951
-1.65: z-score ([11]; Rieske KO mouse fibroblast survival, CellTiter-Glo 72 h)
2980: cell count [10, 16]
3130: cell count [10, 17]
0.489: fold change [10, 15]

CC(/C=C/C(=O)NO)=C\[C@@H](C)C(=O)c1ccc(N(C)C)cc1
7010: cell count [12]
952 and 1150: cell count [10, 17]
926 and 1160: cell count [10, 16]
-1.78: SSMD [12]
active: AC50 [1] 0.332 µM | AC50 [2] 7.43 µM | AC50 [3] 1.48 µM | AC50 [4] 0.59 µM | AC50 [5] 0.209 µM | AC50 [9] 0.372 µM | AC50 [7] 0.525 µM | viability ([13]; at 0.000305 µM, OCI-C5x cells, without rucaparib) 91.4% | viability ([13]; at 0.000305 µM, OCI-P5x cells, with rucaparib 20 µM, 100% = cells with rucaparib alone) 77.4% | viability ([13]; at 0.000305 µM, OCI-P5x cells, without rucaparib) 83.4% | viability ([13]; at 0.00122 µM, OCI-P5x cells, with rucaparib 20 µM, 100% = cells with rucaparib alone) 82.5% | viability ([13]; at 0.00122 µM, OCI-P5x cells, without rucaparib) 83.5% | viability ([13]; at 0.00488 µM, OCI-P5x cells, with rucaparib 20 µM, 100% = cells with rucaparib alone) 75.8% | viability ([13]; at 0.00488 µM, OCI-P5x cells, without rucaparib) 89.8% | viability ([13]; at 0.0195 µM, OCI-P5x cells, with rucaparib 20 µM, 100% = cells with rucaparib alone) 81.7% | viability ([13]; at 0.0195 µM, OCI-P5x cells, without rucaparib) 76.1%
1.51 and 0.994: fold change [10, 15]
inactive: fold change [10, 14] 0.973 and 1 | plate-normalised HSF1 focus index [12] 0.921 | viability ([13]; at 0.000305 µM, OCI-C5x cells, with rucaparib 10 µM, 100% = cells with rucaparib alone) 111% | viability ([13]; at 0.00122 µM, OCI-C5x cells, with rucaparib 10 µM, 100% = cells with rucaparib alone) 117% | viability ([13]; at 0.00122 µM, OCI-C5x cells, without rucaparib) 102% | viability ([13]; at 0.00488 µM, OCI-C5x cells, with rucaparib 10 µM, 100% = cells with rucaparib alone) 107% | viability ([13]; at 0.00488 µM, OCI-C5x cells, without rucaparib) 105% | viability ([13]; at 0.0195 µM, OCI-C5x cells, with rucaparib 10 µM, 100% = cells with rucaparib alone) 115% | viability ([13]; at 0.0195 µM, OCI-C5x cells, without rucaparib) 109%
